In PubChem BioAssay:
Where “and” joins values, the source holds several entries; their conditions need not be identical. Equal values may be shown once.

Experiment: A549 cell viability effects, profiling panel, calcein-AM fluorescence, 48 h, basal (AID 1162); note: test concentration not given here
Settings: higher = more signal
For `COC(=O)C1=C(C)N(Cc2ccccc2)[C@]23O[C@](C(=O)OC)(C(=O)N2[C@@H]1c1ccccc1)[C@@H](C(=O)OC)[C@H]3C(=O)OC`, the z-score was 1.59 and 1.67.
Compound `CO[C@@H]1COC(=O)CC=C[C@H](C)COC(=O)[C@H](C)NC(=O)CC=C[C@H]1C` has a z-score of 0.158.
With `COC(=O)C1=C(C)N(Cc2ccccc2)C2=C(C(C)=O)[C@H](c3ccccc3)[C@@](O)(C(=O)OC)C(=O)N2[C@@H]1c1ccccc1` the z-score was 1.73 and 0.919.
With `C[N+](C)(C)CCCCNC(=O)[C@H]1C[C@H]2C(=O)N[C@@H](CCCC[N+](C)(C)C)C(=O)N2[C@H]1c1cccc(OCCO)c1` the z-score was -0.663 and -0.261.
For `CCOC(=O)NN=C1C[C@@H](O)[C@@H](O)[C@@H]2[C@@H]3C(=O)N(Cc4ccc5c(c4)OCO5)C(=O)[C@@H]3CC[C@@H]12`, the z-score was 1.24.
In the case of `C[N+](C)(C)CCCCNC(=O)[C@H]1C[C@H]2C(=O)N[C@@H](CCCC[N+](C)(C)C)C(=O)N2[C@H]1c1ccc(O)cc1`, the z-score is reported as -0.231 and -0.502.
In the case of `O=c1n(-c2ccccc2)c(=O)n2n1CC[C@@H]1C(=NOC[C@@H](O)COCc3ccco3)[C@H]3O[C@H]3[C@@H](O)[C@@H]12`, the z-score is reported as -1.18 and 0.202.
For `C=C[C@@H](C)[C@H](O)c1ccc(O)c2ccccc12`, the z-score was -0.529 and -0.709.
With `COC(=O)C1=C(C)N(Cc2ccccc2)C2=C(C(C)=O)C[C@@](O)(C(=O)OC)C(=O)N2[C@@H]1c1ccccc1` the z-score was -0.112 and 0.965.
In the case of `CCC[C@@H]1C[C@@]1(CCC)[C@@H](NC(=O)c1ccc(-c2ccccc2)cc1)c1cccc(Cl)c1`, the z-score is reported as -2.26 and 0.247.
With `C=CCN(CCCC)C(=O)C1N(CCOCCO)C(=O)C2C(C(=O)O)C3C=CC21O3` (stereo not given) the z-score was -0.397 and -0.276.
In the case of `C=CCN(Cc1ccccc1)C(=O)C1N(CCOCCO)C(=O)C2C(C(=O)O)C3C=CC21O3` (stereo not given), the z-score is reported as 0.457 and -0.65.
For `C=CC[C@@H](O)c1ccc(O)c2ccccc12`, the z-score was 0.292 and 0.405.
`CO[C@@H]1C=CCC(=O)N2CCC[C@H]2C(=O)OC[C@H](C)C(=O)OC[C@H]1C` gave a z-score of 0.616.
For `CN1C(=O)C2CC=C([C@H]3Oc4ccccc4S(=O)(=O)N4CCC[C@@H]34)CC2C1=O` (stereo not given in full), the z-score was -0.657 and 0.15.
With `CCOC(=O)c1ccc(NC(=O)O[C@H]2[C@H](OC(=O)Nc3ccccc3)[C@@H](OC(=O)Nc3ccccc3)[C@@H](OC)O[C@@H]2CO)cc1` the z-score was -1 and -2.09.
With `C=CCN(Cc1ccccc1)C(=O)C(c1cccs1)N(C(=O)/C=C\C(=O)O)c1c(Cl)cccc1CO` (stereo not given) the z-score was -0.159 and -0.34.
In the case of `CC(CO)N1C(=O)[C@@H]2C3C(=O)OCCC=C[C@H]3OC23C=CCN(CCN2CCOCC2)C(=O)[C@@H]13` (stereo not given in full), the z-score is reported as -0.438 and -0.439.
In the case of `CO[C@H]1COC(=O)CC=C[C@@H](C)COC(=O)[C@@H](OCc2ccccc2)C=C[C@@H]1C`, the z-score is reported as 0.497.
With `CCCC[C@@H]1CN2[C@@H](CC[C@@H](C)[C@@H]2c2ccc(Br)cc2)C(=O)O1` the z-score was 0.761 and 1.06.
For `CCN1C(=O)[C@H]2[C@H]3[C@H](O)[C@H](O)CC(=NOC[C@@H](O)COCc4ccco4)[C@@H]3CC[C@H]2C1=O`, the z-score was 0.107 and -0.737.
For `C=CCN(CCCCC)C(=O)C(c1cccs1)N(C(=O)/C=C\C(=O)O)c1ccc(CCO)cc1` (stereo not given), the z-score was 1.11 and 0.437.
For `C=CCN(C(=O)C1N(c2c(Cl)cccc2CO)C(=O)C2C(C(=O)O)C3C=CC21O3)c1ccc(OC)cc1` (stereo not given), the z-score was -0.211 and 1.87.
With `C=CCN(CCCC)C(=O)C1N(C(C)(C)CO)C(=O)C2C(C(=O)O)C3C=CC21O3` (stereo not given) the z-score was -0.77 and -0.624.
With `C=C[C@@H](C)[C@@H](O)c1ccc(OCCO)cc1` the z-score was -0.61 and 0.227.
With `C=CCN(CCCCC)C(=O)C1N(C(C)(C)CO)C(=O)C2C(C(=O)O)C3C=CC21O3` (stereo not given) the z-score was -0.777 and -0.44.
With `CCOC(=O)[C@@H]1CC2O[C@]23C[C@@H]1C(=O)N1CCC[C@@H]1[C@H]3O[Si](C)(C)C(C)(C)C` (stereo not given in full) the z-score was -0.889 and -0.825.
With `CCOC(=O)C[C@H]1[C@H](OC(=O)c2ccccc2-c2ccccc2)[C@@H](NC(=O)Cc2ccc(OC)cc2)c2cc(OCCCO)ccc2N1C(=O)Cc1ccc(OC)cc1` the z-score was 0.615 and 0.158.
For `COC(=O)CC=C[C@@H](C)[C@@H](CO)NS(=O)(=O)c1ccc(C)cc1`, the z-score was -0.188 and 0.816.
With `C[N+](C)(C)CCCCCCNC(=O)[C@@H]1C[C@@H]2C(=O)N[C@@H](CCCC[N+](C)(C)C)C(=O)N2[C@@H]1c1ccc(O)cc1` the z-score was 0.602 and 0.107.
With `COC(=O)C1=C(C)N(Cc2ccccc2)C2=C3C(=O)CCC[C@@H]3[C@@](O)(C(=O)OC)C(=O)N2[C@@H]1c1ccccc1` the z-score was 0.941 and 0.383.
With `O=C1C[C@]2(c3ccc([N+](=O)[O-])cc3)C(=O)N(Cc3ccccc3)c3cc(CO)ccc3[C@H]2N1C1CCCCC1` the z-score was -0.8 and 0.627.
Compound `CC(C)=CCCC(C)=CCON=C1C[C@@H](O)[C@@H](O)[C@@H]2[C@@H]3C(=O)N([C@@H](C)c4ccccc4)C(=O)[C@@H]3CC[C@H]12` has a z-score of 0.0319.
With `C[C@@H]1CC[C@H]2C(=O)NC[C@@H](O)CN2[C@H]1c1ccc(Br)cc1` the z-score was -0.179 and 0.44.
With `COc1ccc(O[C@H]2C=C[C@@H](c3ccccc3)O[C@@H]2COC(=O)CCC(C)=NO[C@H](C)c2cn([C@H](CO)Cc3ccccc3)nn2)cc1` the z-score was -0.748 and -0.352.
In the case of `C=CCN(CCCC)C(=O)C(c1cccs1)N(C(=O)/C=C\C(=O)O)c1c(Cl)cccc1CO` (stereo not given), the z-score is reported as -0.163 and -0.667.
In the case of `CC(CO)N1C(=O)[C@@H]2C3C(=O)OCCC=C[C@H]3OC23C=CCN(c2ccc(Cl)cc2)C(=O)[C@@H]13` (stereo not given in full), the z-score is reported as 0.112 and -0.123.
For `C=CCN(C(=O)C(c1cccs1)N(CCOCCO)C(=O)/C=C\C(=O)O)C(C)(C)C` (stereo not given), the z-score was 1.01 and 1.61.
For `C=C[C@H](OC)[C@@H](O)c1ccc(O)c(F)c1`, the z-score was -0.52 and -0.4.
With `CC(CO)N1C(=O)[C@@H]2C3C(=O)OCCC=C[C@H]3OC23C=CCN(C(C)(C)C)C(=O)[C@@H]13` (stereo not given in full) the z-score was -0.418 and -0.461.
